# ALDH1A1 block: ALDH1A1 (human) enzyme inhibition | Purified ALDH1A1, NADH fluorescence, propionaldehyde substrate | hit rate 7.3% among 220,000 | P00352 | Potency, µM (series often up to 75.3 µM), most hits filed as inhibitors; active means well fitted inhibition curve with a large enough effect, not every such curve was filed as active; inconclusive means small, poorly fitted or top-dose-only effect, or another doubt; inactive means no such curve, though single readings can be large or run the other way
# HTT aggregate: mutant huntingtin aggregation inhibition; Potency, µM (top dose mostly 46.1 µM), actives largely listed as inhibitors; hit rate 1.1% among 220,000; PC12 HttQ103-GFP aggregates, Acumen cytometry, 40 h; AID 1688; further: nearly all actives have a fitted effect of over 60% in size
#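 Inducible Q103 Huntingtin exon 1–GFP PC12 line, 1500 cells/well in phenol red free DMEM with 5% equine and 5% calf serum. Tebufenozide 100 nM induced expression; compounds titrated; aggregates quantified by cytometry.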
# LMNA splice mod: LMNA splicing modulation; HeLa LMNA splicing GFP/RFP minigene ratio, 48 h; Potency, µM (titrated, usually from 46.1 µM), hits mostly inhibitors; hit rate 0.01% among 200,000; AID 1487; active means well fitted inhibition curve with a large enough effect in the signal ratio, with a control signal flat, not every such curve was filed as active; inconclusive means small, poorly fitted or top-dose-only effect, or effect the other way, or a change in a side signal; the % refers to the signal ratio
#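 Read-out is the ratio of GFP to DsRed2 object intensity, acquired by 488 nm laser-scanning cytometry on HeLa lamin A-EGFP minigene reporter cells. Compound incubation 48 hrs at 37 °C in Opti-MEM with 2% FBS; DMSO 0.5% final.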
# KinaseGlo FLuc: Kinase-Glo luciferase inhibition (counter-screen); Q27757; Kinase-Glo luciferase, ATP luminescence, 8 min; Potency, µM (highest dose often 38.3 µM), hits mostly inhibitors; hit rate 0.28% among 200,000; AID 1379; further: nearly all actives have a fitted effect of over 60% in size
#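 Recombinant Kinase-Glo luciferase, 10 uM ATP (linear range), luciferin; imidazole pH 7.2 / KCl / MgCl2 / Tween / BSA buffer; 8 min RT; luminescence.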
# HPGD inh: blocks human HPGD enzyme activity. AID 894. Potency, µM, most hits filed as inhibitors. P15428. purified HPGD, NADH fluorescence kinetic, PGE2 substrate. hit rate 4.3% among 150,000; active means well fitted inhibition curve with a large enough effect, not every such curve was filed as active; inconclusive means small, poorly fitted or top-dose-only effect, or another doubt; inactive means no such curve, though single readings can be large or run the other way
# Target sequence (P15428 whole entry, looked up): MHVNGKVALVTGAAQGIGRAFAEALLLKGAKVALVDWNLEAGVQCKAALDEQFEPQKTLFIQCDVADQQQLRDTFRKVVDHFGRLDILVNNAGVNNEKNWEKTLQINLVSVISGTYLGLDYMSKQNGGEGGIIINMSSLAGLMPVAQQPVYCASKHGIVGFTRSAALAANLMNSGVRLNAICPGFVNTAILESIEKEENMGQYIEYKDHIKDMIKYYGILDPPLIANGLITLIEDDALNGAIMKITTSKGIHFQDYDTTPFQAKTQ
#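 20 nM HPGD preincubated 15 min at room temperature with compound in 50 mM Tris-HCl pH 8, 0.01% Tween 20. Started with 1 mM NAD+ and 30 uM prostaglandin E2; NADH fluorescence (360/450 nm) read 5 times over 30-s intervals, last minus first.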
# HTT cytoprotect: cytoprotection in Huntington HTT-Q103 PC12 cell model; PC12 HTT-Q103 induced, cytoprotection, ATP luminescence, 40 h; Potency, µM (top dose mostly 56.4 µM), hits mostly activators; hit rate 0.14% among 230,000; further: nearly all actives have a fitted effect of over 45% in size
#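 Huntington model: PC12 line, ecdysone-inducible HTTQ103 exon1–GFP, tebufenozide 100 nM. Test articles in a dose series. Endpoint luminescence from cellular ATP.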
# Numbers stand for hits; . = inactive; ? = inconclusive; / = not tested or not shown; [ ] = dose if it differs, or a comment. Hits are enriched below; roughly 9% of the tested compounds scored in any of these assays. Unless noted, the call rests on the fitted dose curve; in most records, active means well fitted curve in the direction sought with a large enough effect; inconclusive means small, poorly fitted or top-dose-only effect, or another doubt; inactive means no such curve, though single readings can be large; an effect the other way counts as inactive or inconclusive.
SMILES,ALDH1A1 block,HTT aggregate,LMNA splice mod,KinaseGlo FLuc,HPGD inh,HTT cytoprotect
CCN(CC)c1ccc(/C=N/NC(=O)c2cccc(S(=O)(=O)Nc3ccccc3OC)c2)cc1,10µM,.,.,.,/,.[10 µM]
O=C(Nc1nccs1)c1ccc(NC(=O)C2CC=CCC2C(=O)O)cc1 (configuration not stated),4µM,.[9.22 µM],/,.,/,.[10 µM]
COc1ccc(CC(=O)N2CC(C)CC(C)C2)cc1OC (configuration not stated),.,.,.,.,.,.
Cc1ccc(C)c(NC(=O)C2CC(O)CN2C(=O)OCc2ccccc2)c1 (configuration not stated),.,.,.,.,.,.
Cc1cc2nnc(SCC(=O)N3CCCCC3)n2c(N)n1,.,.[9.22 µM],?,.,/,.[10 µM]
Cc1ccc(S(=O)(=O)NCCSc2nnnn2-c2ccc(C(N)=O)cc2)cc1,?,.,.,.,.,.
CCN(CC)S(=O)(=O)c1ccc(N=NC2=C(O)CC(C)(C)CC2=O)cc1,2.51µM,.,?,.,.,.[10 µM]
CCOC(=O)c1c(N2C(=O)C3C4C=CC(O4)C3C2=O)sc2c1CCCC2 (configuration not stated),2.2µM,.,.,.,16µM,.
COc1cc(-c2nnc3sc(Cc4ccccc4)nn23)cc(OC)c1OC,22µM,.,.,.,?,.
CC(=O)Nc1ccc2c(c1)CCCN2C(=O)c1ccccc1,14µM,.,.,.,.,.
Cc1ccc(NS(=O)(=O)c2ccc3c(c2)NC(=O)CCS3)cc1F,/,/,.,/,/,/
Cc1csc(NC(=O)Cn2nc(C)c([N+](=O)[O-])c2C)n1,.,.,?,.,/,.[10 µM]
CC(=O)C1CCC2C3CC(C)C4=CC(=O)CC[C@@]4(C)C3C(O)C[C@@]12C (some centres not stated),.,/,/,.,.,.
CCOC(=O)c1sc(N)c(C(=O)OC)c1C,.,.[9.22 µM],/,.,/,.[10 µM]
c1ccc(NCc2cccnc2)cc1,.,.,.,.,.,.
CCOC(=O)COc1ccc(Br)cc1/C=C\c1[nH]c(=O)[nH]c(=O)c1[N+](=O)[O-],?,.,?,.,15.8µM,.[0.074 µM]
Cc1ccc(S(=O)(=O)N2CCN=C2c2ccccc2)cc1C,.,.,.,.,.,.[10 µM]
Cc1cccc2sc(NC(=O)[C@H](C)N3C(=O)C4CC=CCC4C3=O)nc12 (some centres not stated),14µM,.[9.22 µM],/,/,/,.[10 µM]
O=C(c1ccccc1)[C@@H]1[C@@H](C(=O)c2ccc(F)cc2)[C@@]2(C(=O)Nc3ccccc32)[C@H]2c3ccccc3C=CN12,11µM,?,?,/,/,.[10 µM]
O=C(NCC(c1cccs1)N1CCOCC1)c1ccc(Br)o1 (configuration not stated),.,.,?,.,.,.
N#Cc1cc2ccccc2nc1SCc1ccccn1,.,.,.,.,25µM,.[10 µM]
COc1cc(OC)cc(-c2nc3ccccc3c(=O)n2OC(=O)c2ccccc2C)c1,.,?,?,.,.,.[10 µM]
Cc1ccc(-c2nc3sc(C(N)=O)c(N)c3c3c2CCCC3)cc1,.,.,.,.,?,.[10 µM]
Cc1cc(C(=O)NC(CC(C)C)C(=O)O)cc(C)c1[N+](=O)[O-] (configuration not stated),7.08µM,.,.,.,.,.[10 µM]
Cc1ccc(Cn2ncc3c(N4CCN(Cc5ccc(Cl)cc5)CC4)ncnc32)cc1,?,?,?,.,.,.
SMILES,ALDH1A1 block,HTT aggregate,LMNA splice mod,KinaseGlo FLuc,HPGD inh,HTT cytoprotect
Cc1cccc(NC(=S)N2CCn3cccc3C2c2cccnc2)c1 (configuration not stated),?,.,.,.,.,.[10 µM]
O=C(NC1CCCCCCC1)c1cc(F)c(F)cc1Cl,.,.,.,.,/,.
CCOc1ccc(NC(=S)Nc2cc(-c3ccccc3)[nH]n2)cc1,13µM,.,.,.,.,.
Cc1ccc(N2C(=O)CN(Cc3sccc3C)C2=S)cc1C,?,?,?,.,3.16µM,.[10 µM]
c1cnc2c(c1)ccc1cccnc12,.[13.5 µM],7.9µM,?,.[7.66 µM],.,.[10 µM]
S=C(NCc1ccco1)Nc1ccc(Cl)c(Cl)c1,25µM,?,?,.,3.2µM,.
c1nc(N2CCOCC2)c2cc(-c3ccoc3)ccc2n1,22µM,/,?,/,/,.
CCOC(=O)CN(C(=O)CNC(=O)c1cccs1)C(C(=O)NC1CCCCC1)c1cccnc1 (configuration not stated),.,.,.,.,.,.[1.9 µM]
Cc1ccc(C)c2[nH]c(=O)c(C(c3nnnn3Cc3ccccc3)N3CCc4ccccc4C3)cc12 (configuration not stated),?,.,.,.,?,.
CCOc1cccc2cc(C(=O)N3CCN(C/C=C/c4ccccc4)CC3)c(=O)oc12,14µM,.,.,.,.,.[10 µM]
CCOC(=O)c1c(N)sn(-c2ccccc2C)c1=S,3.5µM,.,.,.,11µM,.
Cc1cc(C)c(NC(=O)C2CCCN2CCOC(=O)c2cccc([N+](=O)[O-])c2)c(C)c1 (configuration not stated),40µM,?,.,.,.,.[10 µM]
Cc1ccc(S(=O)(=O)Nc2ccccc2C(=O)O)c(C)c1,?,/,/,.,?,/
COc1cccc(/C=N/N2C(=O)CSC2=S)c1O,7.1µM,.,?,.,25µM,/
Cc1ccc(NC(=O)c2ccc(Cl)cc2[N+](=O)[O-])nc1,.,.[9.22 µM],.,.,/,.[10 µM]
CCc1ccc(CC(=S)N2CCOCC2)cc1,.,.,/,.,/,.
C/C(N)=C(/C#N)C(=O)CSc1nc(C2CCCCC2)n(-c2ccccc2)n1,31.6µM,.,.,.,.,.
O=C(COc1cccc(Br)c1)N/N=C/C(=O)c1ccccc1,.,.,.,.,/,.
CC(=O)N1CCN(C(=O)COc2ccccc2C(=O)Nc2ccccc2)CC1,.,.,.,.,/,.[10 µM]
Cc1nn(C)c(C)c1NC(=O)c1ccc(S(=O)(=O)N(C)C)cc1,.,.,.,.,.,.
O=C(Nc1ccc(OCC(=O)N2CCOCC2)cc1)c1cncc(Br)c1,.,11µM,.,.,.,/
Cc1ccc(N/N=C2\CC(=O)c3ccccc32)cc1Cl,25µM,.[9.22 µM],/,/,/,.[10 µM]
N/C(=N\OC(=O)c1ccco1)c1ccc(Br)cc1,3.2µM,.,?,.,.,.
COC(=O)c1ccc(N)c(N=CC2=C(O)CC(C)(C)CC2=O)c1,20µM,.,.,.,.,/
Cc1onc(-c2c(F)cccc2Cl)c1C(=O)O/N=C(\N)c1ccc([N+](=O)[O-])o1,7.94µM,.[9.22 µM],/,/,/,.[10 µM]
O=C(NC1CCCC1)c1cc(Nc2cccc(C(F)(F)F)c2)nc2ccccc12,/,/,.,/,/,/
CC(C)c1nc2n(n1)C1(CCCCC1)[C@@H]1CCCC[C@@H]1N2,/,/,.,/,/,/
CCC(=O)N(CCC(c1ccc(C)cc1)c1ccco1)Cc1ccco1 (configuration not stated),22.4µM,.[9.22 µM],/,/,/,.[10 µM]
CCO[C@H]1OC(C(=O)NC2CC2)=C[C@@H](c2ccc3c(c2)OCO3)[C@@H]1CCCO,?,.[9.22 µM],/,/,/,.[10 µM]

# Screening results (PubChem BioAssay)
